From PubChem BioAssay (NCI)
Compounds without any hit were thinned out: in the full panel of roughly 83,000, 20% have a hit.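 Cell lines were cultured in 96-well plates, exposed to a single compound concentration, and assessed for percent growth 48 hours later.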 Calls of active or inactive are those of the source. Rule for the calls: active = growth percent below 10; inactive = the rest.

Legend:
Assay in all cases: NCI-60 one-dose screen, 48 h (100 = growth as untreated, 0 = no growth, -100 = all killed)
Settings in all cases: 10 µM unless noted
SR leukemia = test system: SR leukemia
RPMI-8226 leukemia = test system: RPMI-8226 leukemia
OVCAR-8 ovarian = test system: OVCAR-8 ovarian
OVCAR-5 ovarian = test system: OVCAR-5 ovarian
SK-OV-3 ovarian = test system: SK-OV-3 ovarian
IGROV1 ovarian = test system: IGROV1 ovarian
OVCAR-3 ovarian = test system: OVCAR-3 ovarian
HS 578T breast = test system: HS 578T breast
T-47D breast = test system: T-47D breast
BT-549 breast = test system: BT-549 breast
MDA-MB-435 melanoma = test system: MDA-MB-435 melanoma
SW-620 colon = test system: SW-620 colon
MCF7 breast = test system: MCF7 breast
HCT-116 colon = test system: HCT-116 colon
HCC-2998 colon = test system: HCC-2998 colon
KM12 colon = test system: KM12 colon
NCI/ADR-RES ovarian = test system: NCI/ADR-RES ovarian
OVCAR-4 ovarian = test system: OVCAR-4 ovarian

Measured: growth

Cc1sc(N=Nc2ccc(N(C)C)cc2)[n+]([O-])c1C
inactive: SR leukemia 98.2% | RPMI-8226 leukemia 106% | OVCAR-8 ovarian 101% | OVCAR-5 ovarian 107% | SK-OV-3 ovarian 104% | IGROV1 ovarian 93.4% | OVCAR-3 ovarian 96% | HS 578T breast 96.3% | T-47D breast 95.4% | BT-549 breast 94.3% | MDA-MB-435 melanoma 101% | SW-620 colon 99.3% | MCF7 breast 79.9% | HCT-116 colon 112% | HCC-2998 colon 112% | KM12 colon 91.7%

O=C(Nc1ccc(OCc2nnc(-c3ccc(Cl)cc3)o2)c(F)c1)Nc1ccc(Cl)c(Cl)c1
inactive: SR leukemia 21.4% | RPMI-8226 leukemia 57% | OVCAR-8 ovarian 60.2% | OVCAR-5 ovarian 66.6% | SK-OV-3 ovarian 60.6% | IGROV1 ovarian 66.5% | OVCAR-3 ovarian 25.9% | HS 578T breast 32% | NCI/ADR-RES ovarian 65.2% | T-47D breast 55.8% | BT-549 breast 93.6% | MDA-MB-435 melanoma 73.1% | SW-620 colon 47% | MCF7 breast 50.3% | HCT-116 colon 29.7% | HCC-2998 colon 85.4% | KM12 colon 53.7%

COc1ccc(OC)c(/C=C2\Oc3cc(OCCN4CCCC4)ccc3C2=O)c1
inactive: SR leukemia 56.6% | RPMI-8226 leukemia 93.5% | OVCAR-8 ovarian 92% | OVCAR-5 ovarian 94.5% | OVCAR-4 ovarian 98.5% | IGROV1 ovarian 95.8% | OVCAR-3 ovarian 101% | HS 578T breast 86.4% | NCI/ADR-RES ovarian 86.4% | BT-549 breast 95.7% | MDA-MB-435 melanoma 97% | MCF7 breast 88.1% | HCT-116 colon 69% | HCC-2998 colon 98.7% | KM12 colon 85.4%

COC(=O)c1cc(-c2cccs2)c(C#N)c(N)c1C#N
inactive: SR leukemia 94.5% | RPMI-8226 leukemia 99.7% | OVCAR-8 ovarian 98.9% | OVCAR-5 ovarian 105% | SK-OV-3 ovarian 101% | IGROV1 ovarian 94.2% | OVCAR-3 ovarian 108% | HS 578T breast 102% | NCI/ADR-RES ovarian 106% | T-47D breast 69.1% | BT-549 breast 107% | MDA-MB-435 melanoma 104% | SW-620 colon 102% | MCF7 breast 67.7% | HCT-116 colon 95.5% | HCC-2998 colon 106% | KM12 colon 108%

Cc1cccc2cc(/C=C/C(=O)/C=C/c3ccc(Cl)cc3)c(=O)[nH]c12
inactive: OVCAR-8 ovarian 21.8% | OVCAR-5 ovarian 84.8% | SK-OV-3 ovarian 91.5% | OVCAR-3 ovarian 13.9% | HS 578T breast 50.9% | NCI/ADR-RES ovarian 94.8% | T-47D breast 41.6%
active: SR leukemia 0.572% | RPMI-8226 leukemia 6.05% | BT-549 breast 7.28% | MDA-MB-435 melanoma -32.7% | SW-620 colon 8.48% | MCF7 breast 9.87% | HCT-116 colon -52.7% | HCC-2998 colon -4.78% | KM12 colon 8.42%

CCN(CC)c1cc(/C=C/c2ccc(OC)c(OC)c2)nc2cc(F)c(F)cc12
inactive: SR leukemia 10.7% | RPMI-8226 leukemia 99.1% | OVCAR-8 ovarian 36% | OVCAR-5 ovarian 88.7% | IGROV1 ovarian 19.2% | NCI/ADR-RES ovarian 41.2% | T-47D breast 40.2% | BT-549 breast 24.5% | MDA-MB-435 melanoma 100% | SW-620 colon 104% | MCF7 breast 65.3% | HCT-116 colon 24.3% | HCC-2998 colon 116% | KM12 colon 103%
active: SK-OV-3 ovarian -39.5% | HS 578T breast 2.13%

COc1cc(Cn2c(SCCC(=O)Nc3ccc(F)cc3)nc3ccccc3c2=O)cc(OC)c1OC
inactive: SR leukemia 56.7% | RPMI-8226 leukemia 74.9% | OVCAR-8 ovarian 84.1% | OVCAR-5 ovarian 94.1% | SK-OV-3 ovarian 95% | IGROV1 ovarian 77.8% | HS 578T breast 86.2% | NCI/ADR-RES ovarian 83.5% | T-47D breast 77.8% | BT-549 breast 92.6% | MDA-MB-435 melanoma 106% | SW-620 colon 97.9% | MCF7 breast 91% | HCT-116 colon 65.3% | HCC-2998 colon 95.7% | KM12 colon 99.3%

CCCCCCCCCCCCOB(OCCCCCCCCCCCC)OCCCCCCCCCCCC
active: SK-OV-3 ovarian -1.64%
inactive: SR leukemia 89.8% | RPMI-8226 leukemia 95.8% | OVCAR-8 ovarian 101% | OVCAR-5 ovarian 110% | IGROV1 ovarian 107% | OVCAR-3 ovarian 74.3% | HS 578T breast 107% | NCI/ADR-RES ovarian 97.6% | BT-549 breast 96.7% | MDA-MB-435 melanoma 114% | SW-620 colon 117% | MCF7 breast 97.5% | HCT-116 colon 123% | HCC-2998 colon 91.6% | KM12 colon 102%

CSc1ccccc1C#C/C=C\C#Cc1ccccc1N1CCCC1=O
active: IGROV1 ovarian -32.2% | MDA-MB-435 melanoma 8.9%
inactive: SR leukemia 12.5% | RPMI-8226 leukemia 22.2% | OVCAR-8 ovarian 74.9% | OVCAR-5 ovarian 72.2% | SK-OV-3 ovarian 85.8% | OVCAR-3 ovarian 50.9% | HS 578T breast 98% | NCI/ADR-RES ovarian 41.5% | T-47D breast 63.2% | BT-549 breast 69.7% | SW-620 colon 26.9% | MCF7 breast 37.6% | HCT-116 colon 34.4% | HCC-2998 colon 50.2% | KM12 colon 44.4%

Clc1ccc(-c2nc(-c3ccco3)cn3ccnc23)cc1
inactive: SR leukemia 63.4% | RPMI-8226 leukemia 52.9% | OVCAR-8 ovarian 49.8% | OVCAR-5 ovarian 87.9% | IGROV1 ovarian 40.7% | HS 578T breast 74% | NCI/ADR-RES ovarian 70.1% | T-47D breast 40.2% | BT-549 breast 84.5% | MDA-MB-435 melanoma 78.6% | SW-620 colon 72.7% | MCF7 breast 27.2% | HCC-2998 colon 58.2% | KM12 colon 48.7%
active: SK-OV-3 ovarian -14.7%

CCN(Cc1ccccc1)c1ccc(SC#N)cc1
inactive: OVCAR-8 ovarian 85.9% | OVCAR-5 ovarian 97.2% | OVCAR-4 ovarian 50.5% | SK-OV-3 ovarian 107% | IGROV1 ovarian 103% | OVCAR-3 ovarian 46.2% | NCI/ADR-RES ovarian 81.9% | BT-549 breast 71.5% | MDA-MB-435 melanoma 98.6% | SW-620 colon 83.8% | MCF7 breast 75.3% | HCT-116 colon 43.7% | HCC-2998 colon 94.1% | KM12 colon 41.3%
active: SR leukemia -9.48%

CCOC(=O)[C@H](CSSc1ncnc2cc[nH]c12)NC(=O)[C@@H](C)c1ccc2cc(OC)ccc2c1
inactive: SR leukemia 18.9% | OVCAR-8 ovarian 20.7% | OVCAR-5 ovarian 27.3% | IGROV1 ovarian 41.3% | OVCAR-3 ovarian 25.4% | HS 578T breast 59% | NCI/ADR-RES ovarian 18.6% | T-47D breast 23.3% | BT-549 breast 46.3% | MDA-MB-435 melanoma 24.4% | SW-620 colon 19.3% | HCT-116 colon 11.1% | HCC-2998 colon 25.4% | KM12 colon 23.5%
active: SK-OV-3 ovarian 8.34% | MCF7 breast 8.81%

O=C(COc1ccccc1)N1N=C(c2ccc(Cl)cc2)CC1c1c[nH]c2ccccc12 (stereo not drawn)
inactive: SR leukemia 10.8% | OVCAR-8 ovarian 70.4% | OVCAR-5 ovarian 112% | SK-OV-3 ovarian 81.4% | IGROV1 ovarian 30.2% | OVCAR-3 ovarian 77.9% | HS 578T breast 93.7% | NCI/ADR-RES ovarian 83% | T-47D breast 51.4% | BT-549 breast 71.3% | MDA-MB-435 melanoma 93.8% | SW-620 colon 54.5% | MCF7 breast 39.7% | HCT-116 colon 68.5% | HCC-2998 colon 103% | KM12 colon 74.1%

C=C1C(=O)O[C@H]2[C@H]1CC/C(COC(=O)NCCc1ccc(OC)cc1)=C\CC[C@@]1(C)O[C@@H]21
active: SR leukemia -4.05% | OVCAR-8 ovarian 2.7% | OVCAR-3 ovarian -29.6% | T-47D breast -5.43% | SW-620 colon -65.6% | MCF7 breast 2.77% | HCT-116 colon -58.4%
inactive: OVCAR-5 ovarian 30.9% | OVCAR-4 ovarian 17.4% | SK-OV-3 ovarian 89.3% | HS 578T breast 46% | NCI/ADR-RES ovarian 78.9% | MDA-MB-435 melanoma 21.5% | HCC-2998 colon 71.1% | KM12 colon 56.9%

O=C(O)c1cn(C2CC2)c2cc(N3CCN(S(=O)(=O)c4ccc(Cl)c(Cl)c4)CC3)c(F)cc2c1=O
inactive: OVCAR-5 ovarian 12.5% | OVCAR-4 ovarian 20.8% | SK-OV-3 ovarian 26.8% | IGROV1 ovarian 29.3% | NCI/ADR-RES ovarian 53.5% | T-47D breast 16.3% | MDA-MB-435 melanoma 13% | SW-620 colon 20.7% | MCF7 breast 13.5% | HCC-2998 colon 24.8% | KM12 colon 14.6%
active: SR leukemia -25.1% | OVCAR-8 ovarian 5.48% | OVCAR-3 ovarian 9.87% | BT-549 breast -4.65% | HCT-116 colon 3.95%

Cc1cc(C)c2c(=O)[nH]c(SCC(=O)Nc3cccc(S(=O)(=O)N(C)C)c3)nc2n1
inactive: SR leukemia 70.8% | OVCAR-8 ovarian 106% | OVCAR-5 ovarian 97.4% | OVCAR-4 ovarian 105% | SK-OV-3 ovarian 103% | IGROV1 ovarian 40.6% | OVCAR-3 ovarian 111% | HS 578T breast 122% | NCI/ADR-RES ovarian 105% | T-47D breast 92.4% | BT-549 breast 103% | MDA-MB-435 melanoma 105% | SW-620 colon 105% | MCF7 breast 97.4% | HCT-116 colon 97.1% | HCC-2998 colon 106% | KM12 colon 112%

CCCCC(N)(C(=O)O)C1CCCC1 (stereo not drawn)
inactive: SR leukemia 96.4% | OVCAR-8 ovarian 97.2% | OVCAR-5 ovarian 97.8% | OVCAR-4 ovarian 103% | SK-OV-3 ovarian 117% | IGROV1 ovarian 110% | OVCAR-3 ovarian 116% | HS 578T breast 122% | NCI/ADR-RES ovarian 97.4% | T-47D breast 110% | BT-549 breast 103% | SW-620 colon 105% | MCF7 breast 91.4% | HCT-116 colon 101% | HCC-2998 colon 112% | KM12 colon 113%

CC(C)(C)c1cc(-c2nc3ccc(N4CCN(CCO)CC4)cc3[nH]2)cc(C(C)(C)C)c1O
active: SR leukemia -16% | MDA-MB-435 melanoma 6.38% | SW-620 colon 9.88%
inactive: OVCAR-8 ovarian 83.8% | OVCAR-5 ovarian 90.6% | OVCAR-4 ovarian 76.7% | SK-OV-3 ovarian 84% | IGROV1 ovarian 82.7% | OVCAR-3 ovarian 72.7% | HS 578T breast 67% | NCI/ADR-RES ovarian 93.2% | T-47D breast 60.6% | BT-549 breast 92% | MCF7 breast 35.6% | HCT-116 colon 25.3% | HCC-2998 colon 12.9% | KM12 colon 18.2%

FC(F)(F)c1cccc(-n2nnc3cnc(Nc4ccc(N5CCCCC5)cc4)nc32)c1
inactive: SR leukemia 29.2% | OVCAR-8 ovarian 37.5% | OVCAR-5 ovarian 74.3% | SK-OV-3 ovarian 80.2% | IGROV1 ovarian 88.8% | HS 578T breast 76.5% | NCI/ADR-RES ovarian 76.9% | MDA-MB-435 melanoma 37.5% | SW-620 colon 35.7% | MCF7 breast 71.2% | HCC-2998 colon 88.3% | KM12 colon 65.8%
active: OVCAR-4 ovarian -9.56% | HCT-116 colon 4.87%
